Assay results as given in PubChem BioAssay (NCATS).
Results filed as inconclusive are left out. A call without a number means that no potency is given here. More than one record can exist for a structure, and the calls need not agree. The source made the active and inactive calls. Calls come from the whole dose curve; as a rule, active = well fitted curve in the direction sought with a large enough effect; inconclusive = small, poorly fitted or top-dose-only effect, or another doubt; inactive = no such curve, though single readings can be large; an effect the other way counts as inactive or inconclusive. Peptide text beside a SMILES is read from it.

Tests used:
[1] = qHTS to identify inhibitors of the type 1 interferon - major histocompatibility complex class I in skeletal muscle: primary screen against the NCATS Pharmaceutical Collection (AID 1347407);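 note: luminescence of HiBiT knocked into endogenous HLA-B as interferon-induced MHC class I level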
Outline: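 Immortalized human myoblasts (C25cl48) with HiBiT knocked into endogenous HLA-B*08:01 were stimulated with 4 ng/ml IFN-beta and treated with compounds (8-point, 1:5, top 46 uM final) for 24 h at 37 C; HiBiT lytic luminescence read.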

[2] = biological target: Protein phosphatase 1D (Homo sapiens) (UniProt O15297); experiment: RapidFire Mass Spectrometry qHTS Assay for Modulators of WT P53-Induced Phosphatase 1 (WIP1) (AID 1347424);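 note: amount of dephosphorylated VEPPL-S-QETFS peptide product formed by WIP1; series mostly up to about 63 µM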
Sequence of Protein phosphatase 1D (Homo sapiens) (O15297 whole entry, looked up): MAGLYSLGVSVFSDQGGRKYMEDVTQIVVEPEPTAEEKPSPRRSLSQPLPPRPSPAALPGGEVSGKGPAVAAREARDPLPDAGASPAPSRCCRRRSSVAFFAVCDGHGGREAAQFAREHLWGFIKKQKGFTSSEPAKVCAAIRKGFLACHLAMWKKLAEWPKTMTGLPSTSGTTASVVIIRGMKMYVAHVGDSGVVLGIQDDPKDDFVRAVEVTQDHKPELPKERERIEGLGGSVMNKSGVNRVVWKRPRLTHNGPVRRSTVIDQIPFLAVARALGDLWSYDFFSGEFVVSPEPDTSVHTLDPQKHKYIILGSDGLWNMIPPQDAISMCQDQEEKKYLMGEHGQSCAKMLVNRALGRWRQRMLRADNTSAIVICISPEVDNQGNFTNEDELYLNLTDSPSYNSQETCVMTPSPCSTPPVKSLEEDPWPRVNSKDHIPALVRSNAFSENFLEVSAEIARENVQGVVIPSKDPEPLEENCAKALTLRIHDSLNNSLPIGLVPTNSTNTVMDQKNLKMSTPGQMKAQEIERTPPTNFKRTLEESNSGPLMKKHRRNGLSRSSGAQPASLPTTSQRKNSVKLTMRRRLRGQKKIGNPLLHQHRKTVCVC
Outline: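 10 nM WIP1 + cpd, 1 h RT; + 2 uM VEPPL-pS-QETFS, 5 min RT; stop 0.5% formic acid; labelled product standard 1 uM; RapidFire MS. Buffer 50 mM Tris pH 7.5, 30 mM MgCl2, 1 mM TCEP.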

[3] = biological target: Protein phosphatase 1D (Homo sapiens) (UniProt O15297); experiment: Rhodamine-PBP qHTS Assay for Modulators of WT P53-Induced Phosphatase 1 (WIP1) (AID 1347425)
Outline: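 WIP1 (5 nM final) was preincubated with compound for 1 hour at room temperature. It then dephosphorylated 10 uM VEPPL-pS-QETFS peptide in Tris-HCl pH 7.5 with 30 mM MgCl2. Released Pi was detected by 10 uM Rh-PBP fluorescence (ex 525/em 598 nm) read at 1-min intervals for 11 min, as delta f1 - f0.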

[4] = Primary qHTS for inhibitors of La Crosse Virus (LACV) - induced cell death in SH-SY5Y cells (AID 1508616); note: potency is the fitted concentration of half-maximal effect
Outline: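 Luminescent ATP readout (ATPLite 1step, 5 min room temperature) measured rescue from LACV-induced death after 6 days of infection at 0.01 MOI; normalized to infected DMSO wells and uninfected DMSO wells.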

[5] = qHTS for inhibitors of adenylyl cyclases using a fission yeast platform: a pilot screen against the NCATS LOPAC library (AID 1347410)
Outline: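 S. pombe CHP2027 (AC9-GNAS-PDE4D2) carrying a PKA-repressed fbp1-GFP reporter was exposed to LOPAC compounds (final up to 57 µM) for 18 h at 30C in the dark, in EMM with histidine, lysine and uracil; GFP gain-of-signal read by laser scanning cytometry.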

[6] = biological target: Single-stranded DNA cytosine deaminase (Homo sapiens) (UniProt Q9GZX7); experiment: Validation qHTS assay for inhibitors of Activation Induced Cytidine Deaminase (AID): AID signal (AID 1347429)
Sequence of Single-stranded DNA cytosine deaminase (Homo sapiens) (Q9GZX7 whole entry, looked up): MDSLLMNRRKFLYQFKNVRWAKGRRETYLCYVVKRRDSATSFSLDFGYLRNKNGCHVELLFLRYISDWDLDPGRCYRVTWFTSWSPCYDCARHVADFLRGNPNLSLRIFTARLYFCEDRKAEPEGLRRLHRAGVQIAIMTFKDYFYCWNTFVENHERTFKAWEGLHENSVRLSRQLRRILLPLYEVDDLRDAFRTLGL
Outline: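 AID and UDG were combined and compounds added at final up to 114 uM, then DJC20/DJC23 FRET substrate was added for 4 hr at room temperature. NaOH was then added for 30 min before fluorescence was read at 540/590 nm.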

[7] = Validation qHTS assay for inhibitors of Activation Induced Cytidine Deaminase (AID): UDG Counterscreen signal (AID 1347427)
Outline: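 Counterscreen read of UDG activity (2 U/mL, 4/3x) in the FRET deamination format with AID (1 uM, 4/3x), DJC20/DJC23 substrates (250 nM, 4x), 4 h at room temperature. NaOH stop, fluorescence at 560 ex/665 em.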

[8] = biological target: Calcium and integrin-binding protein 1 (Homo sapiens) (UniProt Q99828); experiment: Confirmatory qHTS for Identification of Calcium Integrin Binding Protein 1 (CIB1) Competitor (AID 1508617); note: nearly all actives have a fitted effect of over 65% in size; note: potency is the fitted concentration of half-maximal effect
Sequence of Calcium and integrin-binding protein 1 (Homo sapiens) (Q99828 whole entry, looked up): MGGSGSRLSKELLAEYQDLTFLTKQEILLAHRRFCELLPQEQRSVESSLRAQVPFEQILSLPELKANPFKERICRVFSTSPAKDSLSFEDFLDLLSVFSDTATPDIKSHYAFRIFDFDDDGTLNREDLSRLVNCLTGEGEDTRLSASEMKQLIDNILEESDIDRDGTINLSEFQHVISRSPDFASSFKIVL
Outline: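 FP competition: CIB1-GST (1 uM final) in 5 mM HEPES pH 7.4, 125 mM NaCl, 5 mM CaCl2, 0.01% Tween20 preincubated 15 min RT with compounds (up to 114 uM), then FITC-alphaIIb peptide (100 nM), 15 min RT; Ex 480/Em 540.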

[9] = qHTS to identify inhibitors of the type 1 interferon - major histocompatibility complex class I in skeletal muscle: primary screen against the NCATS Mechanism Interrogation Plate v5.0 (MIPE) Libary (AID 1347411); note: nearly all actives have a fitted effect of over 65% in size
Outline: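 Immortalized human C25cl48 myoblasts with HiBit knocked into endogenous HLA-B*08:01 were stimulated with 4.0 ng/ml IFN-beta and exposed to compounds (11-point 1:3 titration, top 46 uM final) for 24 hrs at 37 C; HiBiT lytic luminescence measured.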

Nc1cc(C(Cl)=C(Cl)Cl)c(S(N)(=O)=O)cc1S(N)(=O)=O
Potency [1]: inactive | Potency [2]: inactive | outcome [3]: inactive | Potency [4]: inactive

COC(=O)[C@H](Cc1ccccc1)NC(=O)[C@@H](N)CC(=O)O (H-Asp-Phe-OMe)
Potency [1]: inactive | Potency [2]: inactive | outcome [3]: inactive | Potency [4]: inactive

CC1(C)CCC(C)(C)c2cc(NC(=O)c3ccc(C(=O)O)cc3)ccc21
Potency [4]: inactive

Cc1nc2n(c(=O)c1CCN1CCC(c3noc4cc(F)ccc34)CC1)CCCC2
Potency [1]: inactive | Potency [2]: inactive | outcome [3]: inactive | Potency [4]: inactive

COC(=O)C1=C(C)NC(C)=C(C(=O)OCCCN2CCC(c3ccccc3)(c3ccccc3)CC2)C1c1cccc([N+](=O)[O-])c1 (stereo not given)
Potency [2]: inactive | outcome [3]: inactive | Potency [4]: inactive

CCC[C@@H]1C[C@@H](C(=O)N[C@@H]([C@H]2O[C@H](SC)[C@H](O)[C@@H](O)[C@H]2O)[C@@H](C)O)N(C)C1
Potency [1]: inactive | Potency [2]: inactive | outcome [3]: inactive | Potency [4]: inactive

CC(S)C(=O)NCC(=O)O (stereo not given)
Potency [1]: inactive | Potency [2]: inactive | outcome [3]: inactive | Potency [4]: inactive

Oc1ccc2ccccc2c1SSc1c(O)ccc2ccccc12
outcome [5]: inactive | outcome [6]: inactive | Potency [4]: inactive

CCN(CC)C(=S)SSC(=S)N(CC)CC
Potency [2]: inactive | outcome [3]: inactive | Potency [7]: inactive | outcome [6]: inactive | Potency [4]: inactive | Potency [8]: 14.1 µM (active) and inactive

Cn1c(NCCN(CCO)CCCc2ccc([N+](=O)[O-])cc2)cc(=O)n(C)c1=O
Potency [1]: inactive | Potency [2]: inactive | outcome [3]: inactive | Potency [4]: inactive

CCCCCCCCCCCCCCCCCCCCCCO
Potency [9]: inactive

CN1C(C(=O)Nc2ccccn2)=C(O)c2sccc2S1(=O)=O
Potency [2]: inactive | outcome [3]: inactive | Potency [4]: inactive

COc1cc(OC)c(C(=O)CCCN2CCCC2)c(OC)c1
Potency [1]: inactive | Potency [2]: inactive | outcome [3]: inactive | Potency [4]: inactive

C=CCc1cc(OC)c(O)c(C(=O)NCCO)c1
Potency [1]: inactive | Potency [2]: inactive | outcome [3]: inactive | Potency [4]: inactive

Cc1cccc(-c2[nH]ncc2-c2ccc3ncccc3n2)n1
outcome [5]: inactive | Potency [9]: inactive

O=C(NOCC1CC1)c1ccc(F)c(F)c1Nc1ccc(I)cc1Cl
Potency [2]: inactive | Potency [4]: inactive

Clc1ccc(C(Cn2ccnc2)OCc2ccsc2Cl)c(Cl)c1 (stereo not given)
Potency [2]: inactive | outcome [3]: inactive | Potency [4]: inactive

NC(=NCc1ccccc1)NC(=O)c1nc(Cl)c(N)nc1N
outcome [5]: inactive | Potency [7]: inactive | outcome [6]: inactive | Potency [4]: inactive

CN(C)[C@@H](CCOc1cccc2ccccc12)c1ccccc1
Potency [1]: inactive | Potency [2]: inactive | outcome [3]: inactive | Potency [4]: inactive

Clc1ccc(C(Cn2ccnc2)OCc2ccc(Sc3ccccc3)cc2)c(Cl)c1 (stereo not given)
Potency [1]: inactive | Potency [2]: inactive | outcome [3]: inactive | Potency [4]: inactive

COc1cc(C(C)=O)ccc1OCCCN1CCC(c2noc3cc(F)ccc23)CC1
Potency [2]: inactive | outcome [3]: inactive | Potency [4]: inactive

CCN(CC)CCOc1ccc(Nc2ncc3cc(-c4c(Cl)cccc4Cl)c(=O)n(C)c3n2)cc1
outcome [5]: inactive

CC[C@]1(O)C[C@H]2CN(CCc3c([nH]c4ccccc34)[C@@](C(=O)OC)(c3cc4c(cc3OC)N(C=O)[C@H]3[C@@](O)(C(=O)OC)[C@H](OC(C)=O)[C@]5(CC)C=CCN6CC[C@]43[C@@H]65)C2)C1
Potency [2]: inactive | outcome [3]: inactive | Potency [4]: 100 nM (active)
